Assay results: PubChem BioAssay (Tox21)
Results filed as inconclusive are left out. Unmarked numbers belong to inactive results. Calls follow the shape of the full dose curve.

test: qHTS assay for small molecule agonists of the antioxidant response element (ARE) signaling pathway - cell viability counter screen (AID 743203); conditions: ARE-bla HepG2 viability, CellTiter-Glo luminescence, 16 h; series mostly up to 73.3 µM; viability change, negative = cytotoxic: at the top concentration; also: nearly all actives have a fitted effect of over 55% in size
Text: National Center for Advancing Translational Sciences [NCATS]
NIH Chemical Genomics Center [NCGC]
U.S. Environmental Protection Agency [EPA]
National Institutes of Environmental Health Sciences [NIEHS]
National Toxicology Program [NTP]
U.S. Food and Drug Administration [FDA]
Oxidative stress has been implicated in the pathogenesis of a variety of diseases ranging from cancer to neurodegeneration. The antioxidant response element (ARE) signaling pathway plays an important role in the amelioration of oxidative stress. The CellSensor ARE-bla HepG2 cell line (Invitrogen) can be used for analyzing the Nrf2/antioxidant response signaling pathway. Nrf2 (NF-E2-related factor 2) and Nrf1 are transcription factors that bind to AREs and activate these genes. The CellSensor ARE-bla Hep G2 cell line contains a beta-lactamase reporter gene under control of the Antioxidant Response Element (ARE) stably integrated into HepG2 cells. The activation of the report gene under culture conditions can be detected by fluorescence intensity. This cell line has been used to screen the Tox21 10K compound library to identify agonists that induce oxidative stress. The cytotoxicity of the Tox21 compound library against the ARE-bla cell line was tested in parallel by measuring the cell viability using CellTiter-Glo assay (Promega, Madison, WI) in the same wells.
Tox21 Assay Protocol Summary:
ARE-bla HepG2 cells were dispensed at 2,000 cells/5 ul/well in 1536-well white wall/solid bottom plates using a Multidrop Combi (ThermoFisher Scientific, Waltham, MA) dispenser. After the assay plates were incubated at 37C/5% CO2 for 5 hrs, 23 nL of compounds dissolved in DMSO, positive controls or DMSO only was transferred to the assay plate by a pintool work station (Kalypsys, San Diego, CA). The plates were incubated at 37C/5% CO2 for 16 hrs, followed by addition of 4 ul/well of CellTiter-Glo reagent into the assay plates using a Flying Reagent Dispenser (Aurora Discovery, San Diego, CA). After 30 min incubation at room temperature, the luminescence intensity in the assay plates was measured using a ViewLux (PerkinElmer, Shelton, CT) plate reader.
% is scaled to controls: 0 for no effect and ±100 for the full control effect.

| Compound | viability change, negative = cytotoxic |
| --- | --- |
| OC[C@H](Cc1cccc(O)c1)[C@H](CO)Cc1cccc(O)c1 | 0.662% [at 94.8 µM] |
| OCCCCC(O)CO (stereo not given) | 6.19% |
| CCCCCCCCC(=O)Cl | -9.53% [at 94.8 µM] |
| Cc1cc(NC(=O)C2=C(O)c3ccccc3S(=O)(=O)N2C)no1 | 5.98% |
| CCCCCCOC(=O)CC | 8.26% |
| C=C(C)C(=O)OCCOP(=O)(O)OCCOC(=O)C(=C)C | 1.49% |
| CCOC(=O)[C@H](CCc1ccccc1)N[C@@H](C)C(=O)N1C(=O)N(C)C[C@H]1C(=O)O | -5.56% |
| CC(N)C(=O)OC(C)(C)Cc1ccc(Cl)cc1 (stereo not given) | -1.36% |
| C=CCCCCCCCCCCCC | 8.88% |
| CCOc1cc(NC(C)=O)ccc1C(=O)OC | 7.36% |
| O=C(O)CCSSCCC(=O)O | 0.196% [at 94.8 µM] |
| Cc1ccccc1OCC(O)CO (stereo not given) | -0.419% |
| C[Si](C)(C)C | -0.21% |
| Cc1ccsc1/C=C/C1=NCCCN1C | 0.785% |
| N[C@@H](CCC(=O)N[C@@H](CS)C(=O)NCC(=O)O)C(=O)O | 6.61% [at 34.3 µM] |
| C=Cc1ccccn1 | 0.674% [at 94.8 µM] |
| COCCc1ccc(OCC2CO2)cc1 (stereo not given) | -0.535% |
| Cc1cc(Cl)c(C)cc1Cl | -13% |
| CC(S)C(=O)NCC(=O)O (stereo not given) | 4.62% |
| O=S(O)(O)=S | 2.86% [at 8.36 µM] |

| Compound | viability change, negative = cytotoxic |
| --- | --- |
| O=P(O)(O)OP(=O)(O)O | 3.76% |
| CC1(C)S[C@@H]2[C@H](N=CN3CCCCCC3)C(=O)N2[C@H]1C(=O)O | -5.33% |
| CNS(=O)(=O)CCc1ccc2[nH]cc(C3CCN(C)CC3)c2c1 | -3.03% |
| C=C(C)C1CCC(C)(O)CC1 (stereo not given) | 10.2% |
| OCCN(CCO)c1cccc(Cl)c1 | -24.7% |
| CCCCN | 8.54% |
| O=C(Nc1ccc(Cl)c(Cl)c1)C1CC1 | 3.34% |
| CC(C)CCCC(C)(C)O | 1.08% |
| CC(C(=O)O)c1ccc2c(c1)CC(=O)c1ccccc1S2 (stereo not given) | 0.267% |
| COc1cc(N)ccc1C | 0.446% |
| NCCS | -5.84% |
| Brc1ccc(-c2ccccc2)cc1 | -1.67% |
| COC(=O)[C@@H]1[C@H]2C[C@H]3c4[nH]c5ccccc5c4CCN3C[C@@H]2CC[C@@H]1O | -9.83% |
| CN(C)c1ccc(C=O)cc1 | 5.1% |
| C=C(C)C(=O)OCC(C)(C)COC(=O)C(=C)C | -13% |
| O=C1CC(c2ccc(Cl)cc2)CC(=O)N1 | 12.6% |
| O=S(=O)(O)c1ccc2cc(O)c(S(=O)(=O)O)cc2c1 | 0.0472% |
| CCN1CCc2nc(N)oc2CC1 | 0.395% |
| C[C@@H](O)[C@H]1C(=O)N2C(C(=O)O)=C(SCCN=CN)C[C@H]12 | 9.59% |
| CCCCNc1ccc(C(=O)OCCN(C)C)cc1 | 12.2% |
